Results reported in publication PMC7826789 (International Journal of Molecular Sciences, 2021).

system: INSRR; details: Compound Concentration (nM):1000
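Further: KINOMEscan scanMAX binding as percent activity remaining versus control; lower means stronger binding.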

| Structure (SMILES) | Percent Control [%] |
| --- | --- |
| CCS(=O)(=O)c1ccc(OC)c(Nc2ncc(-c3cccc(F)c3)o2)c1 [GW621970X] | 100 |
| CN(C)CCNC(=O)Nc1ccc(N(C)c2ccnc(Nc3ccc(CS(C)(=O)=O)cc3)n2)cc1.Cl [GW830900A] | 99 |
| COc1cc(/C=N/Nc2ncnc3[nH]ncc23)ccc1O [GW578748X] | 100 |
| COc1ccc2cc(-c3c(-c4ccncc4)nc(-c4ccc(S(C)(=O)=O)cc4C)n3C)ccc2c1 [SB-633825] | 89 |
| COc1ccc(COc2ccc(Cc3cnc(N)nc3N)cc2OC)cc1 [GW632580X] | 100 |
| COc1cccc(-n2ncc3c(N/N=C/c4ccncc4)ncnc32)c1 [GW784752X] | 100 |
| CN(C)c1cc2c(Nc3ccc4c(cnn4Cc4ccccc4)c3)ncnc2cn1 [GW282974X] | 100 |
| Cc1cc(O)cc(C)c1/C=C/c1cncc(C(N)=O)c1 [GW435821X] | 100 |
| NS(=O)(=O)c1ccc(N/N=C2\C(=O)Nc3ccc(-c4cnco4)cc32)cc1 [GW276655] | 83 |
| O=C(Nc1n[nH]c2nc(-c3ccc(O)cc3)c(Br)cc12)C1CC1 [SB-725317] | 100 |
| NS(=O)(=O)c1ccc(Nc2ncc(-c3ccccc3)o2)cc1 [GW572399X] | 100 |
| Cl.O=C(O[C@H]1CN[C@H](C#Cc2cc3ncnc(Nc4ccc5c(cnn5Cc5ccccc5)c4)c3s2)C1)N1CCOCC1 [GSK200398A] | 100 |
| COc1ccccc1-c1cc(/C=C2\C(=O)Nc3ncc(Br)cc32)cc(Br)c1O [GW442130X] | 100 |
| CC1=C(C(=O)Nc2ccc3[nH]ncc3c2)C(c2ccc(Cl)c(Cl)c2)CC(=O)N1 (centres unmarked) [GSK299115A] | 100 |
| COc1cc2ncnc(Nc3ccc4c(cnn4Cc4ccccc4)c3)c2cc1OC.Cl [GW282449A] | 100 |
| O=C1Nc2ccc(C(=O)c3ccco3)cc2C1=Cc1cc(Cl)c(O)c(Cl)c1 [GW406108X] | 100 |
| CC(C)COC(=O)c1ccc2c(c1)/C(=C/Nc1ccc(S(N)(=O)=O)cc1)C(=O)N2 [GW416981X] | 100 |
| Cl.O=S1CCN(Cc2ccc(-c3ccc4ncnc(Nc5ccc(OCc6ccccc6)c(F)c5)c4c3)o2)CC1 [GW576924A] | 100 |
| CCn1c(-c2nonc2N)nc2c(C#CC(C)(C)O)nc(OCCNC)cc21.Cl [GSK949675] | 100 |
| COc1cc(C=NNc2ncnc3c2cnn3-c2ccccc2)ccc1O [GW513184X] | 100 |
| Cl.O=C(Nc1ccc(Oc2ccc3[nH]c(NC(=O)c4ccccc4)nc3c2)cc1)Nc1cc(C(F)(F)F)ccc1F [GW709042A] | 100 |
| Nc1ncnc2occ(-c3ccc(NC(=O)Nc4cc(C(F)(F)F)ccc4F)cc3)c12 [GW770249X] | 100 |
| NS(=O)(=O)c1ccc(N/N=C2\C(=O)Nc3ccc(C(=O)NCc4ccncc4)cc32)cc1 [GW300657X] | 89 |
| C/C(Nc1ccc(S(N)(=O)=O)cc1)=C1/C(=O)Nc2ccccc21 [GW335962X] | 100 |
| C[C@@H](Oc1cc(-n2cnc3ccc(OC4CCN(C)CC4)cc32)sc1C(N)=O)c1ccccc1Cl [GSK579289A] | 90 |
| COc1ccc2[nH]c3c4[nH]c5ccc(OC)cc5c4c4c(c3c2c1)C(=O)NC4=O [GW296115X] | 95 |
| CN1CCN(C(=O)c2ccc(NC(=O)Nc3ccc(N(C)c4ccnc(Nc5ccc(CS(C)(=O)=O)cc5)n4)cc3)cc2)CC1.Cl [GW830263A] | 100 |
| CCc1ccc(Oc2nccc(-c3c(-c4ccc(F)cc4)ncn3C3CCNCC3)n2)cc1 [SB-242719] | 100 |
| NS(=O)(=O)c1ccc(N/N=C2\C(=O)Nc3ccc(Cl)cc32)cc1 [GW280670X] | 100 |
